Measured values taken from PubChem BioAssay AID1159580 (chemical genetic matrix, 2015).
The campaign covered roughly 5,500 compounds. About 2,000 (36%) were called active. Not shown: some 18% with an inconclusive outcome. Cut-off read from the data, not from the text of the source: active = normalized growth mostly below about 0.91 (no sharp cut-off); inconclusive = no clear call, values can overlap the other calls; inactive = mostly above about 0.92. The list shows a part of the results.

Experiment: chemical genetic growth profiling, strain panel (AID 1159580);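 note: tested at 20 µM; growth read once vehicle control cultures reached saturation at 30 °C; 1 = growth at the plate median or of vehicle wells; lower values mean less growth of the strain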
Conditions: growth OD

Measured: normalized growth

O=C1NC(=O)C(=O)C(=O)N1
inactive: S. cerevisiae deletion strains, locus YJR075W, strain HOC1, active compounds read low 1.04 | S. cerevisiae deletion strains, locus YKL009W, strain mrt4, active compounds read low 0.992 | S. cerevisiae deletion strains, locus YKL068W, active compounds read low 0.997 | S. cerevisiae deletion strains, locus YKL085W, strain MDH1 (second series), active compounds read low 1 | S. cerevisiae deletion strains, locus YKL085W, strain MDH1, active compounds read low 1 | S. cerevisiae deletion strains, locus YKL160W, strain elf1, active compounds read low 0.989 | S. cerevisiae deletion strains, locus YKL190W, strain CNB1, active compounds read low 1.01 | S. cerevisiae deletion strains, locus YKR001C, strain vps1, active compounds read low 0.994 | S. cerevisiae deletion strains, locus YKR026C, strain gcn3, active compounds read low 0.992 | S. cerevisiae deletion strains, locus YKR091W, strain srl3, active compounds read low 0.989 | S. cerevisiae deletion strains, locus YLL001W, strain dnm1, active compounds read low 0.994 | S. cerevisiae deletion strains, locus YLL026W, active compounds read low 0.998 | S. cerevisiae deletion strains, locus YLL041C, strain sdh2, active compounds read low 1 | S. cerevisiae deletion strains, locus YLR027C, strain aat2, active compounds read low 1 | S. cerevisiae deletion strains, locus YLR039C, strain RIC1, active compounds read low 1.04 | S. cerevisiae deletion strains, locus YLR058C, strain SHM2, active compounds read low 1.02 | S. cerevisiae deletion strains, locus YLR102C, strain apc9, active compounds read low 0.987 | S. cerevisiae deletion strains, locus YLR113W, strain HOG1, active compounds read low 0.967 | S. cerevisiae deletion strains, locus YLR221C, strain rsa3, active compounds read low 0.99 | S. cerevisiae deletion strains, locus YLR258W, strain gsy2, active compounds read low 1.01 | S. cerevisiae deletion strains, locus YLR262C, strain YPT6 (second series), active compounds read low 0.989 | S. cerevisiae deletion strains, locus YLR262C, strain YPT6, active compounds read low 1.04 | S. cerevisiae deletion strains, locus YLR268W, strain sec22, active compounds read low 0.968 | S. cerevisiae deletion strains, locus YLR320W, strain mms22, active compounds read low 0.994 | S. cerevisiae deletion strains, locus YLR330W, strain CHS5, active compounds read low 1.01 | S. cerevisiae deletion strains, locus YLR342W, strain FKS1 (second series), active compounds read low 1.05 | S. cerevisiae deletion strains, locus YLR342W, strain FKS1, active compounds read low 0.975 | S. cerevisiae deletion strains, locus YLR357W, strain rsc2, active compounds read low 0.952 | S. cerevisiae deletion strains, locus YLR370C, strain arc18, active compounds read low 0.982 | S. cerevisiae deletion strains, locus YLR371W, strain rom2, active compounds read low 0.978 | S. cerevisiae deletion strains, locus YLR384C, strain iki3, active compounds read low 0.99 | S. cerevisiae deletion strains, locus YLR418C, strain cdc73, active compounds read low 0.991 | S. cerevisiae deletion strains, locus YML016C, strain PPZ1, active compounds read low 1.01 | S. cerevisiae deletion strains, locus YML032C, strain rad52, active compounds read low 0.976 | S. cerevisiae deletion strains, locus YML120C, strain ndi1, active compounds read low 0.99 | S. cerevisiae deletion strains, locus YML124C, strain tub3, active compounds read low 0.993 | S. cerevisiae deletion strains, locus YMR058W, strain fet3, active compounds read low 0.999 | S. cerevisiae deletion strains, locus YMR078C, strain ctf18, active compounds read low 0.98 | S. cerevisiae deletion strains, locus YMR125W, strain sto1, active compounds read low 0.982 | S. cerevisiae deletion strains, locus YMR129W, active compounds read low 0.982 | S. cerevisiae deletion strains, locus YMR205C, strain PFK2, active compounds read low 1 | S. cerevisiae deletion strains, locus YMR223W, strain ubp8, active compounds read low 1.01 | S. cerevisiae deletion strains, locus YMR231W, strain pep5, active compounds read low 0.98 | S. cerevisiae deletion strains, locus YMR263W, strain SAP30, active compounds read low 1.01 | S. cerevisiae deletion strains, locus YMR307W, strain GAS1, active compounds read low 1.03 | S. cerevisiae deletion strains, locus YNL067W, strain RPL9B, active compounds read low 1.01 | S. cerevisiae deletion strains, locus YNL071W, strain lat1, active compounds read low 0.988 | S. cerevisiae deletion strains, locus YNL128W, strain TEP1, active compounds read low 1.02 | S. cerevisiae deletion strains, locus YNL153C, strain GIM3, active compounds read low 1.02 | S. cerevisiae deletion strains, locus YNL183C, strain NPR1, active compounds read low 0.912 | S. cerevisiae deletion strains, locus YNL209W, strain ssb2, active compounds read low 0.985 | S. cerevisiae deletion strains, locus YNL233W, strain BNI4, active compounds read low 1.01 | S. cerevisiae deletion strains, locus YNL248C, strain rpa49, active compounds read low 0.996 | S. cerevisiae deletion strains, locus YNL250W, strain rad50, active compounds read low 0.995 | S. cerevisiae deletion strains, locus YNL271C, strain bni1, active compounds read low 0.995 | S. cerevisiae deletion strains, locus YNL298W, strain CLA4, active compounds read low 0.999 | S. cerevisiae deletion strains, locus YNL307C, strain MCK1, active compounds read low 1.01 | S. cerevisiae deletion strains, locus YNL322C, strain KRE1 (second series), active compounds read low 0.989 | S. cerevisiae deletion strains, locus YNL322C, strain KRE1, active compounds read low 1.01 | S. cerevisiae deletion strains, locus YNR049C, strain mso1, active compounds read low 0.988 | S. cerevisiae deletion strains, locus YNR052C, strain pop2, active compounds read low 0.971 | S. cerevisiae deletion strains, locus YOL006C, strain TOP1, active compounds read low 1.1 | S. cerevisiae deletion strains, locus YOL012C, strain htz1 0.951 | S. cerevisiae deletion strains, locus YOL147C, strain pex11, active compounds read low 0.998 | S. cerevisiae deletion strains, locus YOR001W, strain rrp6, active compounds read low 0.969 | S. cerevisiae deletion strains, locus YOR061W, strain CKA2, active compounds read low 1.01 | S. cerevisiae deletion strains, locus YOR069W, strain VPS5, active compounds read low 1.01 | S. cerevisiae deletion strains, locus YOR070C, strain gyp1, active compounds read low 0.984 | S. cerevisiae deletion strains, locus YOR080W, strain dia2, active compounds read low 0.99 | S. cerevisiae deletion strains, locus YOR083W, strain WHI5, active compounds read low 0.996 | S. cerevisiae deletion strains, locus YOR106W, strain vam3, active compounds read low 0.99 | S. cerevisiae deletion strains, locus YOR136W, strain idh2, active compounds read low 0.996 | S. cerevisiae deletion strains, locus YOR144C, strain elg1, active compounds read low 0.987 | S. cerevisiae deletion strains, locus YOR184W, strain ser1, active compounds read low 0.997 | S. cerevisiae deletion strains, locus YOR231W, strain MKK1, active compounds read low 0.964 | S. cerevisiae deletion strains, locus YOR265W, strain rbl2, active compounds read low 1.01 | S. cerevisiae deletion strains, locus YOR270C, strain vph1, active compounds read low 1.07 | S. cerevisiae deletion strains, locus YOR290C, strain snf2, active compounds read low 0.983 | S. cerevisiae deletion strains, locus YOR316C, strain cot1, active compounds read low 0.987 | S. cerevisiae deletion strains, locus YPL051W, strain arl3, active compounds read low 1.01 | S. cerevisiae deletion strains, locus YPL055C, strain LGE1, active compounds read low 1.04 | S. cerevisiae deletion strains, locus YPL078C, strain atp4, active compounds read low 0.987 | S. cerevisiae deletion strains, locus YPL106C, strain sse1, active compounds read low 0.99 | S. cerevisiae deletion strains, locus YPL240C, strain hsp82, active compounds read low 0.995 | S. cerevisiae deletion strains, locus YPL241C, strain CIN2, active compounds read low 1.01 | S. cerevisiae deletion strains, locus YPL256C, strain CLN2, active compounds read low 0.955 | S. cerevisiae deletion strains, locus YPR119W, strain clb2, active compounds read low 0.983 | S. cerevisiae deletion strains, locus YPR141C, strain kar3, active compounds read low 0.994 | S. cerevisiae deletion strains, locus YPR163C, strain tif3, active compounds read low 0.987 | S. cerevisiae deletion strains, locus YPR167C, strain met16, active compounds read low 0.986 | S. cerevisiae deletion strains, strain wtn01, active compounds read low 0.98 | S. cerevisiae strains, strain wild type, active compounds read low 1.02
